According to PubChem BioAssay (EPA / NIEHS):
“And” between values parts separate entries of the source, which are not always exact repeats. Equal entries are not always repeated. Inconclusive results are not listed. The source made the active and inactive calls. The calls were made as follows, unless noted: active = hit-call score of the fitted dose curve at least 0.9, where 1 is the maximum; inconclusive = response in the unintended direction; inactive = score below 0.9.

Assays:
[1] = molecular target: human CYP2D6, CYP2D6 (gene 1565) (UniProt P10635); experiment: NVS_ADME_hCYP2D6: NovaScreen (NVS) CYP450-related Enzyme Activity (ADME) Assay for human CYP2D6 (AID 2283107)
Summary of the method: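 Cell-free assay using recombinant human CYP2D6 expressed in insect cells, with a fluorogenic substrate read after 1 h. Primary screen in duplicate at 10 uM; actives followed up in concentration series. Loss of signal fitted relative to acetonitrile.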

[2] = molecular target: human Caspase 8 (CASP8), CASP8 (gene 841) (UniProt Q14790); experiment: NVS_ENZ_hCASP8: NovaScreen (NVS) Enzymatic Assay for human Caspase 8 (CASP8) (AID 2283146)
Summary of the method: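 The primary screen tested compounds in duplicate at a single 25 uM concentration, with actives followed up in concentration series. Activity of recombinant (E. coli) protease was measured by fluorescence 1 h post-dose, as signal loss against DMSO.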

[3] = molecular target: Cytochrome P450 3A4 (Homo sapiens) (UniProt P08684); experiment: NVS_ADME_hCYP3A4: NovaScreen (NVS) CYP450-related Enzyme Activity (ADME) Assay for human CYP3A4 (AID 2283110)
Summary of the method: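 Activity is derived from decreased fluorescence intensity relative to acetonitrile, measured 0.33 hour after dosing insect-cell-expressed CYP3A4 in a cell-free format. Screening used 10 uM in duplicate before concentration-response follow-up.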

[4] = molecular target: Cytochrome P450 2C19 (Homo sapiens) (UniProt P33261); experiment: NVS_ADME_hCYP2C19: NovaScreen (NVS) CYP450-related Enzyme Activity (ADME) Assay for human CYP2C19 (AID 2283113);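 as to AC50: potency for inhibition seen as loss of fluorescent signal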
Summary of the method: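 Cell-free recombinant human CYP2C19 from insect cells, fluorescent substrate; activity read by fluorescence intensity 1 h after dosing. Primary screen in duplicate at 10 uM; actives retested in concentration series. Signal loss versus acetonitrile negative control.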

[5] = molecular target: human Beta-secretase (BACE), BACE1 (gene 23621) (UniProt P56817); experiment: NVS_ENZ_hBACE: NovaScreen (NVS) Enzymatic Assay for human Beta-secretase (BACE) (AID 2283140);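 also: hits are inhibitors that reduce fluorescent substrate signal versus DMSO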
Summary of the method: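 Enzyme from SF9 cells was incubated 1 hour with compound and fluorogenic substrate, activity read by fluorescence. Single-concentration duplicates at 25 uM preceded concentration-response follow-up; fitting relative to DMSO baseline.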

[6] = molecular target: human CYP2C9, CYP2C9 (gene 1559) (UniProt P11712); experiment: NVS_ADME_hCYP2C9: NovaScreen (NVS) CYP450-related Enzyme Activity (ADME) Assay for human CYP2C9 (AID 2283108)
Summary of the method: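 Cell-free assay of recombinant human CYP2C9 produced in Sf9 cells, with enzyme activity read by fluorescence intensity 0.75 h after compound addition. Loss of signal versus an acetonitrile negative control indicates inhibition. Primary screen used 10 uM in duplicate; actives were retested in concentration series.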

[7] = molecular target: human Caspase 5 (CASP5), CASP5 (gene 838) (UniProt P51878); experiment: NVS_ENZ_hCASP5: NovaScreen (NVS) Enzymatic Assay for human Caspase 5 (CASP5) (AID 2283137)
Summary of the method: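 Loss of fluorescent signal versus DMSO scored for E. coli-derived human CASP5 cleaving a fluorescent substrate, 2 h post-dosing; compounds first tested at 25 uM in duplicate, hits rerun in concentration series with 50 uM top concentration.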

Caspase-3 (Homo sapiens) = Caspase-3 (Homo sapiens) (UniProt P42574); experiment: NVS_ENZ_hCASP3: NovaScreen (NVS) Enzymatic Assay for human Caspase 3 (CASP3) (AID 2283139)
Summary of the method: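 Single-concentration screening at 25 uM in duplicate, with concentration-response follow-up to a 50 uM maximum for chemicals passing the threshold. Caspase-3 (human, E. coli-expressed) activity was read as substrate fluorescence after 1 h, with loss of signal relative to DMSO.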

[8] = molecular target: human Caspase 4 (CASP4), CASP4 (gene 837) (UniProt P49662); experiment: NVS_ENZ_hCASP4: NovaScreen (NVS) Enzymatic Assay for human Caspase 4 (CASP4) (AID 2283143)
Summary of the method: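 Compounds were first tested in duplicate at 25 uM, and hits were titrated singly to a 50 uM maximum. Recombinant protease from E. coli was read by fluorescence 2 h post-dose, and activity loss was fitted against the DMSO baseline.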

[9] = molecular target: human Casein Kinase 1-delta (CK1D), CSNK1D (gene 1453) (UniProt P48730); experiment: NVS_ENZ_hCK1D: NovaScreen (NVS) Enzymatic Assay for human Casein Kinase 1-delta (CK1D) (AID 2283148)
Summary of the method: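 Recombinant human CK1-delta, cell-free; fluorescent substrate with electrophoretic mobility-shift separation of product, read 1 h after dosing. Single 25 uM duplicate screen, then concentration-response up to 50 uM; loss of signal vs DMSO.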

[10] = molecular target: rat CYP2A2, Cyp2a2 (gene 24895) (UniProt P15149); experiment: NVS_ADME_rCYP2A2: NovaScreen (NVS) CYP450-related Enzyme Activity (ADME) Assay for rat CYP2A2 (AID 2283116)
Summary of the method: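 Compounds first tested in duplicate at 10 uM, then in singleton concentration series up to 20 uM when over threshold. Activity of the recombinant enzyme read by fluorescence at 0.2 h, normalised to acetonitrile vehicle.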

CDK2 (gene 1017) = CDK2 (gene 1017) (UniProt P24941); experiment: NVS_ENZ_hCDK2: NovaScreen (NVS) Enzymatic Assay for human Cyclin-Cependent Kinase 2 (CDK2) (AID 2283144)
Summary of the method: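 Compounds screened in duplicate at 25 uM, then in singleton concentration-response to a maximum of 50 uM, against recombinant CDK2; kinase activity read 1 hr after dosing by fluorescence with mobility-shift separation of substrate and product.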

[11] = molecular target: human AKT serine/threonine Kinase 1 (AKT1), AKT1 (gene 207) (UniProt P31749); experiment: NVS_ENZ_hAKT1: NovaScreen (NVS) Enzymatic Assay for human AKT serine/threonine Kinase 1 (AKT1) (AID 2283138)
Summary of the method: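 Screening first at 25 uM (duplicate), with threshold-passing chemicals re-tested in concentration series to a 50 uM maximum. Kinase activity read by fluorescence with mobility-shift separation of substrate and product, 1 h after dosing, DMSO baseline.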

[12] = molecular target: human Acid Phosphatase 1 (ACP1), ACP1 (gene 52) (UniProt P24666); experiment: NVS_ENZ_hACP1: NovaScreen (NVS) Enzymatic Assay for human Acid Phosphatase 1 (ACP1) (AID 2283136)
Summary of the method: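 Cell-free fluorescence read-out of phosphatase activity, substrate and product separated by mobility shift, taken 1.5 h after compound addition; protein produced in Sf9. Single 25 uM duplicate screen, followed by concentration series for actives, scored as signal loss relative to DMSO.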

rat CYP3A1, gene 25642 = experiment: NVS_ADME_rCYP3A1: NovaScreen (NVS) CYP450-related Enzyme Activity (ADME) Assay for rat CYP3A1 (AID 2283126)
Summary of the method: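 Compounds went first at 10 uM duplicate, then to series with 20 uM maximum. Fluorescence from substrate turnover by the recombinant enzyme was measured 0.5 h post-dosing, inhibition scored against acetonitrile vehicle.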

[13] = molecular target: rat CYP3A2, Cyp3a2 (gene 266682) (UniProt P05183); experiment: NVS_ADME_rCYP3A2: NovaScreen (NVS) CYP450-related Enzyme Activity (ADME) Assay for rat CYP3A2 (AID 2283128)
Summary of the method: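 Fluorescence readout of extracted rat CYP3A2 activity 0.5 h post-dose, acetonitrile as negative control. Single-point testing in duplicate at 10 uM, followed by concentration series to a 20 uM maximum for actives.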

[14] = molecular target: rat CYP2A1, Cyp2a1 (gene 24894) (UniProt P11711); experiment: NVS_ADME_rCYP2A1: NovaScreen (NVS) CYP450-related Enzyme Activity (ADME) Assay for rat CYP2A1 (AID 2283114; active = hit-call score of the fitted dose curve at least 0.9, where 1 is the maximum; inactive = score below 0.9)
Summary of the method: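 Cell-free fluorescence enzyme-activity read on recombinant rat CYP2A1, taken 0.75 h post-dosing. Compounds were screened in duplicate at 10 uM, then hits tested in concentration series (max 20 uM); inhibition scored relative to acetonitrile baseline.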

[15] = molecular target: rat CYP2C11, Cyp2c11 (gene 29277) (UniProt P08683); experiment: NVS_ADME_rCYP2C11: NovaScreen (NVS) CYP450-related Enzyme Activity (ADME) Assay for rat CYP2C11 (AID 2283118)
Summary of the method: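 Screened first at 10 uM in duplicate, hits followed by concentration-response. Recombinant rat enzyme activity monitored by fluorescence 0.33 h post-dosing, normalised to acetonitrile negative control.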

[16] = molecular target: rat CYP2C13, Cyp2c13 (gene 171521) (UniProt P20814); experiment: NVS_ADME_rCYP2C13: NovaScreen (NVS) CYP450-related Enzyme Activity (ADME) Assay for rat CYP2C13 (AID 2283121)
Summary of the method: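 Inhibition is read as decreased fluorescent product formation, referenced to acetonitrile vehicle. Cell-free recombinant rat Cyp2c13 reaction ran 0.75 hour; compounds first at 10 uM in duplicate, then concentration series for actives.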

Sequence of human AKT serine/threonine Kinase 1 (AKT1), AKT1 (gene 207) (P31749 whole entry, looked up): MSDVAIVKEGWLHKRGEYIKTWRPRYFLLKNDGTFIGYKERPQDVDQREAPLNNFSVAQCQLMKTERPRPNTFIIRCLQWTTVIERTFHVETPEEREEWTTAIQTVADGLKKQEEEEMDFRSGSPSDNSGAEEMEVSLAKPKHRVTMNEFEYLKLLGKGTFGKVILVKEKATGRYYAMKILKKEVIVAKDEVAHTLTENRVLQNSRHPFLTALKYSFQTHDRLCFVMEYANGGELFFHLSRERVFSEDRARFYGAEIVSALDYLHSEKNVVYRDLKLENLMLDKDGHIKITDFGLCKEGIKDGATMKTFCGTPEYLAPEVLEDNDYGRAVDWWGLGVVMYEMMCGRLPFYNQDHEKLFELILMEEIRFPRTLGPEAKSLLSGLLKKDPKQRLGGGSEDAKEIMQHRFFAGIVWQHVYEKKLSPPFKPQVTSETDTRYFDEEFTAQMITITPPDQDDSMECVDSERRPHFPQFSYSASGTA
Sequence of human Casein Kinase 1-delta (CK1D), CSNK1D (gene 1453) (P48730 whole entry, looked up): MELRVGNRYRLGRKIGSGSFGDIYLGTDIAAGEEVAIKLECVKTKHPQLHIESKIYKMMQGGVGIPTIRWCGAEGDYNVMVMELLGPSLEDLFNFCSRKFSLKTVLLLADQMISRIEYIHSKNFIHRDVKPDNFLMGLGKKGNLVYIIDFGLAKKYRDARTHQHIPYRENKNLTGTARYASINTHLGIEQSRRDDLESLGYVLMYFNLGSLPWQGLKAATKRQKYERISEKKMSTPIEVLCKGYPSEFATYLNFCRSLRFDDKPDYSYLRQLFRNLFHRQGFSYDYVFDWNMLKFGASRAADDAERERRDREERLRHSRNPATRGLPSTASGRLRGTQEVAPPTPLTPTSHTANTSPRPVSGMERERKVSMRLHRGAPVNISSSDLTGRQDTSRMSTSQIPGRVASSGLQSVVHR
Sequence of human Beta-secretase (BACE), BACE1 (gene 23621) (P56817 whole entry, looked up): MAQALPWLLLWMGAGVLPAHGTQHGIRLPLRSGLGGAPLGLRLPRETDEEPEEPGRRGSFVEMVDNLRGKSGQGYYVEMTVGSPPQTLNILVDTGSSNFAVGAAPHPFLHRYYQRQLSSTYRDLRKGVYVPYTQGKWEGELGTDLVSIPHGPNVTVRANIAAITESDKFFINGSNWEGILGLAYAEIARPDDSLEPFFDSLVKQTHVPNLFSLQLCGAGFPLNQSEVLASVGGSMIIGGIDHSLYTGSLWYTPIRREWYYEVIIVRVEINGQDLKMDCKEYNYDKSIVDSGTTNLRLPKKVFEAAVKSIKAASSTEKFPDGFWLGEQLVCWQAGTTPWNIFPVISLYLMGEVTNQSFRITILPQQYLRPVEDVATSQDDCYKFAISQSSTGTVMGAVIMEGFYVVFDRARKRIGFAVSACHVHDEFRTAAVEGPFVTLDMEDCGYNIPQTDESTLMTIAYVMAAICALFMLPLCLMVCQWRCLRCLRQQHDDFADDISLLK
Sequence of rat CYP3A2, Cyp3a2 (gene 266682) (P05183 whole entry, looked up): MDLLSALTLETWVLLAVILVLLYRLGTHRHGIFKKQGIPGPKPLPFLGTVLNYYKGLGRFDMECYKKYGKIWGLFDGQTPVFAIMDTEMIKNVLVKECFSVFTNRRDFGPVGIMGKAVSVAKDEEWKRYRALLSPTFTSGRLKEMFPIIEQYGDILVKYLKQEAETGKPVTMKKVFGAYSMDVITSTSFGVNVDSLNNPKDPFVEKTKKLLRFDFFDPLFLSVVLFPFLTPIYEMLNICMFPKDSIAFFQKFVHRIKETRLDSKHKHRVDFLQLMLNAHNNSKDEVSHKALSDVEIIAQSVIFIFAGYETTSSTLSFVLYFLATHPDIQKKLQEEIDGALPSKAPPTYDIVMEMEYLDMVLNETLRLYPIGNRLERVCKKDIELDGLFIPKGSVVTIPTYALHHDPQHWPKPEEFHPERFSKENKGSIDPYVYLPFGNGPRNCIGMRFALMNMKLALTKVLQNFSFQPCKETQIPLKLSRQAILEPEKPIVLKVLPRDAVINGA
Sequence of human Caspase 5 (CASP5), CASP5 (gene 838) (P51878 whole entry, looked up): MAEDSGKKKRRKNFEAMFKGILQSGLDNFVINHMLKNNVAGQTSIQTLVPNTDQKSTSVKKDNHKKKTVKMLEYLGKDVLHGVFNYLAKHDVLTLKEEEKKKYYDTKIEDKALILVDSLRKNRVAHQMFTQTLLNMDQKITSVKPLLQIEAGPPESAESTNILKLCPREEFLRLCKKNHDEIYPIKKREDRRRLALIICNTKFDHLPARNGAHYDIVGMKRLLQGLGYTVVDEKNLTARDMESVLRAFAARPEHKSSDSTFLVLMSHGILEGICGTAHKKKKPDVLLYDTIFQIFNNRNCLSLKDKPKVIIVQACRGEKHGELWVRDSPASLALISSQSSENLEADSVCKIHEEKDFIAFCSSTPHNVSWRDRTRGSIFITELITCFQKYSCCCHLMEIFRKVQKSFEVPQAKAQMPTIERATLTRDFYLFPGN
Sequence of human CYP2D6, CYP2D6 (gene 1565) (P10635 whole entry, looked up): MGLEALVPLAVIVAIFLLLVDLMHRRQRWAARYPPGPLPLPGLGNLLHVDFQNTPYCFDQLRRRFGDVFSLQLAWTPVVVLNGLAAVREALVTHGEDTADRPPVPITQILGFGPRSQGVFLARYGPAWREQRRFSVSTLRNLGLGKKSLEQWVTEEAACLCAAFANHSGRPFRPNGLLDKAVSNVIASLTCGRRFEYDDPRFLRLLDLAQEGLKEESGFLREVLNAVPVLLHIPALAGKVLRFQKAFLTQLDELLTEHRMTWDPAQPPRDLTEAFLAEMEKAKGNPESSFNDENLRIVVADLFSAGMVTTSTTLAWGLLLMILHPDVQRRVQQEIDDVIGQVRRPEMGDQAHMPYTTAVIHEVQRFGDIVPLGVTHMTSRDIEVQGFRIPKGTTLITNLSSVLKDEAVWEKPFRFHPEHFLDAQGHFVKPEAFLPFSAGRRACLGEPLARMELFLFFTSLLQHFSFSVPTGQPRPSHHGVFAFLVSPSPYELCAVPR
Sequence of human Caspase 8 (CASP8), CASP8 (gene 841) (Q14790 whole entry, looked up): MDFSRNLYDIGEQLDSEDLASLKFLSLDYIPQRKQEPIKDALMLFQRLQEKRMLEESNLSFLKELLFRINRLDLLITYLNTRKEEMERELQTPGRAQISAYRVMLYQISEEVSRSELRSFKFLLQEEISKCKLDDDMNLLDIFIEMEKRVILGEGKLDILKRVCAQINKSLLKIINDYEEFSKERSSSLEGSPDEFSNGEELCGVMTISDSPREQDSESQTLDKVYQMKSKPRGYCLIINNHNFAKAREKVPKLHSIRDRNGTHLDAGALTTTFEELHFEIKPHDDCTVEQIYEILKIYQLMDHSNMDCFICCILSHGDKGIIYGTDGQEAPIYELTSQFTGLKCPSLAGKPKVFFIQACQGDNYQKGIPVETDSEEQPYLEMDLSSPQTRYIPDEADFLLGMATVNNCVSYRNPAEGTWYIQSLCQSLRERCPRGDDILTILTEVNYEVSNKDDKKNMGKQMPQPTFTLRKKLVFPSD
Sequence of human CYP2C9, CYP2C9 (gene 1559) (P11712 whole entry, looked up): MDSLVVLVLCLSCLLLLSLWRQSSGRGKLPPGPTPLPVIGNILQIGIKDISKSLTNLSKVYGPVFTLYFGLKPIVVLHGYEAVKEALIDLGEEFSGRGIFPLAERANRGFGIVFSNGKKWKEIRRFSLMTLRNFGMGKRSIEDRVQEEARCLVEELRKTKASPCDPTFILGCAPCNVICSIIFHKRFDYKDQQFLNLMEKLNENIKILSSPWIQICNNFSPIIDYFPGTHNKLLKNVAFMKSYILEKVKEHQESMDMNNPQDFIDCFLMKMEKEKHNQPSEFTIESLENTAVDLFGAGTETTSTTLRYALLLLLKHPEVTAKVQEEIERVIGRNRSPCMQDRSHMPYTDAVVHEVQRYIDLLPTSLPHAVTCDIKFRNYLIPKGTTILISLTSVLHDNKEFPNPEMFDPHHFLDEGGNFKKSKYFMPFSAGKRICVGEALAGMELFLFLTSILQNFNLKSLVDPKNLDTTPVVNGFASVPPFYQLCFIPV
Sequence of rat CYP2C13, Cyp2c13 (gene 171521) (P20814 whole entry, looked up): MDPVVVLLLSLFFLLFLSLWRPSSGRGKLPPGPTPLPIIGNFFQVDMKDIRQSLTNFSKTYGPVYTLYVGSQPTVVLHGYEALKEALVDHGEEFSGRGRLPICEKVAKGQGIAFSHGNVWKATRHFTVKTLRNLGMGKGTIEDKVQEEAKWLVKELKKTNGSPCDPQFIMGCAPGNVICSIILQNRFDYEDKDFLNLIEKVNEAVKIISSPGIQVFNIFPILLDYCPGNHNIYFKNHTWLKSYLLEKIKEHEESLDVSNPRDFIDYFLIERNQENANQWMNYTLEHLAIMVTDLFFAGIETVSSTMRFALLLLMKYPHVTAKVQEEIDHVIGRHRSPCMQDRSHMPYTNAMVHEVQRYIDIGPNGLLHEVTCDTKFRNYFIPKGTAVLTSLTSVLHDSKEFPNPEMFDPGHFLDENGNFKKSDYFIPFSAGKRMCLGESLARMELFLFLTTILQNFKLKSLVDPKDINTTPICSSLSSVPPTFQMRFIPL
Sequence of human Acid Phosphatase 1 (ACP1), ACP1 (gene 52) (P24666 whole entry, looked up): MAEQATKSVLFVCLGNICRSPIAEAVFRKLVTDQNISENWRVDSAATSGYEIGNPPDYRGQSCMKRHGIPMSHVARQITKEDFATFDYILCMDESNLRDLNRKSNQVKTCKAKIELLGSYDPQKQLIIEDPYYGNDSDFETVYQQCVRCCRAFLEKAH
Sequence of rat CYP2C11, Cyp2c11 (gene 29277) (P08683 whole entry, looked up): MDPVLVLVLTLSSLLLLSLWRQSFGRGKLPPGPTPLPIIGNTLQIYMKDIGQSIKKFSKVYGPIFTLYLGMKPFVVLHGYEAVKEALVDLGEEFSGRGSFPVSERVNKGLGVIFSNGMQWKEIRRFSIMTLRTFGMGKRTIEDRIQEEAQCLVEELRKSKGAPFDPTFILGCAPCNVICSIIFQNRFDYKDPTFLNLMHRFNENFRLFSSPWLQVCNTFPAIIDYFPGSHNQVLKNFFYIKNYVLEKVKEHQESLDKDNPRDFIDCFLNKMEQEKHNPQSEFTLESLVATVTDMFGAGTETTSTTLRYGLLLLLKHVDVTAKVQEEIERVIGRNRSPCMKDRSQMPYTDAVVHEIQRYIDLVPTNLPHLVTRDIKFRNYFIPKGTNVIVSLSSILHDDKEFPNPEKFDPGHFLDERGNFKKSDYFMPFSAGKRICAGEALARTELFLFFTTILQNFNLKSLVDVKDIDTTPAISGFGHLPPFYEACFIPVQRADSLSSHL

CCCCCCCCCCCC[N+](C)(C)C
AC50 [1]: 7.58 µM (active)
outcome [2]: inactive

COc1ccc2cc(S(=O)(=O)N[C@H](CC(=O)N[C@H](Cc3ccc(CN4[C@H](C)CCC[C@@H]4C)cc3)C(=O)N(C)C(C)C)c3ccc4c(c3)OCO4)ccc2c1
AC50 [1]: 0.305 µM (active)
AC50 [3]: 0.861 µM (active)
AC50 [4]: 5.3 µM (active)
outcome [5]: inactive

CCN(Cc1cccc(S(=O)(=O)O)c1)c1ccc(C(=C2C=CC(=[N+](CC)Cc3cccc(S(=O)(=O)O)c3)C=C2)c2ccccc2S(=O)(=O)[O-])cc1
AC50 [6]: 4.22 µM (active)
AC50 [7]: 5.36 µM (active)
outcome (Caspase-3 (Homo sapiens)): inactive
AC50 [5]: 14.8 µM (active)
AC50 [8]: 4.96 µM (active)
outcome [2]: inactive
outcome [9]: inactive

Clc1ccccc1C(c1ccccc1)(c1ccccc1)n1ccnc1
AC50 [1]: 3.72 µM (active)
AC50 [6]: 0.585 µM (active)
AC50 [4]: 1.1 µM (active)

COc1cccc([C@H](O)C2CCN(CCc3ccc(F)cc3)CC2)c1OC
AC50 [1]: 5.29 µM (active)

CCCCOC(=O)CC(CC(=O)OCCCC)(OC(C)=O)C(=O)OCCCC
outcome [6]: inactive
AC50 [4]: 3.7 µM (active) and 9.42 µM (active)
outcome [10]: inactive

O=C(Nc1ccc(Cl)cc1)Nc1ccc(Cl)c(Cl)c1
AC50 [4]: 10 µM (active)
AC50 [5]: 16.3 µM (active)
outcome [9]: inactive

OC12N=C(c3ccccc3)SC1Cc1cc(Cl)ccc12 (stereo not drawn)
AC50 [4]: 0.245 µM (active)

NC(=O)c1nc(-c2cccc(-c3cc(F)ccc3OCC(F)(F)C(F)(F)F)c2)n[nH]1
outcome [5]: inactive

OCCO
outcome [5]: inactive

Oc1ccc2ccccc2c1
outcome (CDK2 (gene 1017)): inactive
AC50 [9]: 24.1 µM (active)

O=C1CCC(C2CCCCC2)CC1
outcome [4]: inactive

O=C(O)c1ccccc1-n1cc(C(=O)O)c(=O)c2cc(Nc3c(F)cc(F)cc3Cl)c(Cl)cc21
AC50 [5]: 5.43 µM (active)

O=CCCCC=O
AC50 [11]: 25 µM (active)
outcome [9]: inactive

c1ccc2ccccc2c1
outcome [12]: inactive
outcome [11]: inactive
outcome (CDK2 (gene 1017)): inactive
outcome [9]: inactive

CCCCCCCCOc1ccc(C(=O)c2ccccc2)c(O)c1
outcome [2]: inactive

CC(C)(C)c1csc(-c2cc3cc(OCc4ccccc4CC(=O)O)ccc3o2)n1
AC50 [5]: 17.1 µM (active)

O=c1c(-c2ccc(O)cc2)coc2cc(O)cc(O)c12
AC50 (rat CYP3A1, gene 25642): 8.92 µM (active) and 5.71 µM (active)
AC50 [13]: 995 nM (active) and 815 nM (active) and 5.56 µM (active)

O=C(O)Cc1cc(I)c(Oc2ccc(O)c(I)c2)c(I)c1
outcome [4]: inactive
outcome [5]: inactive
outcome [9]: inactive

CC/C(=C(/CC)c1ccc(O)cc1)c1ccc(O)cc1
AC50 [14]: 8.99 µM (active)
AC50 [10]: 10.2 µM (active)
AC50 [15]: 1.95 µM (active) and 7.02 µM (active)
AC50 [16]: 1.08 µM (active) and 3.79 µM (active)
outcome [12]: inactive
outcome [11]: inactive
outcome [2]: inactive
outcome [9]: inactive

CC1(C)NC(=O)N(c2ccc([N+](=O)[O-])c(C(F)(F)F)c2)C1=O
AC50 [4]: 2.81 µM (active)

Cc1c2ccccc2c(C)c2c1ccc1ccccc12
AC50 [4]: 7.17 µM (active)

CO[C@H]1/C=C/O[C@@]2(C)Oc3c(C)c(O)c4c(O)c(c(/C=N/N5CCN(C)CC5)c(O)c4c3C2=O)NC(=O)/C(C)=C\C=C\[C@H](C)[C@H](O)[C@@H](C)[C@@H](O)[C@@H](C)[C@H](OC(C)=O)[C@@H]1C
AC50 [4]: 10.7 µM (active)
AC50 [11]: 25.1 µM (active)
outcome [5]: inactive
AC50 [2]: 6.48 µM (active)

CC(C)(C)c1cc(/C=C2\SC(N)=NC2=O)cc(C(C)(C)C)c1O
AC50 [4]: 1.16 µM (active)

c1ccc2n[nH]nc2c1
AC50 [9]: 25 µM (active)

CC(=O)N1CCN(c2ccc(OC[C@H]3CO[C@](Cn4ccnc4)(c4ccc(Cl)cc4Cl)O3)cc2)CC1
outcome [5]: inactive
outcome [9]: inactive

Cc1cccc2ccccc12
outcome [4]: inactive

CN1C(=O)N(c2ccccc2Br)Cc2cnc(Nc3ccc4c(c3)OCC(CO)O4)nc21 (stereo not drawn)
AC50 [7]: 12.5 µM (active)
AC50 (CDK2 (gene 1017)): 11.7 µM (active)

C[C@]12CC[C@@H]3c4ccc(O)cc4CC[C@H]3[C@@H]1CC[C@H]2O
AC50 [4]: 0.649 µM (active)

CC[C@H](NC(=O)c1cc(F)ccc1NS(=O)(=O)c1cccc2cccnc12)c1ccccc1
outcome [3]: inactive
outcome [7]: inactive

Cc1ccc(C(C)C)cc1
outcome [5]: inactive
